Source: PubChem
Tau fluor cs: counter-screen for tau fibril formation inhibitors; 280,000 compounds, 0.93% hits; Potency, µM (highest dose often 57.7 µM), inactives show at the highest dose activity change, negative = decrease; tau K18 P301L Alexa594 fluorescence, heparin fibrillization; AID 1463; note: potency is the fitted concentration of half-maximal effect; nearly all actives have a fitted effect of over 55% in size
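Human K18 P301L tau (15 uM unlabeled plus 0.24 uM Alexa 594-labeled, final) in 100 mM sodium acetate pH 7 was mixed with compound and 20 uM heparin and incubated 6 hr at 37 C.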
Sfp PPTase inh: Sfp phosphopantetheinyl transferase inhibition. Biochemical Sfp PPTase activity, qHTS. Potency, µM, without a hit: largest response in the series, negative = inhibition, hits mostly inhibitors. Q9F4F7. 310,000 compounds, 3.5% hits;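 note: the enzyme is Sfp with the accession as filed and its product quenches rhodamine fluorescence; potency is the fitted concentration of half-maximal effect; 0% = enzyme reaction without inhibitor and -100% = no enzyme wells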
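After 15 min at room temperature with compound, 15 nM Sfp received 5 uM rhodamine-CoA plus 12.5 uM BHQ-2-ybbR (50 mM Hepes pH 7.6, 10 mM MgCl2). Rate came from the fluorescence difference over 30 min, ex 525/em 598 nm.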
JMJD2E inh: JMJD2E (human) inhibition | JMJD2E catalytic domain, FDH-coupled NADH fluorescence (FDH is formaldehyde dehydrogenase) | Potency, µM (top dose mostly 57.1 µM), for inactives: at the top dose activity change, negative = inhibition, actives largely listed as inhibitors | 230,000 compounds, 1.6% hits; active = well fitted inhibition curve with a large enough effect, not every such curve was filed as active; inconclusive = small, poorly fitted or top-dose-only effect, or another doubt; inactive = no such curve, though single readings can be large or run the other way;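 note: potency is the fitted concentration of half-maximal effect; 0% = wells with enzyme and -100% = buffer wells without enzyme; nearly all actives have a fitted effect of over 50% in size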
Target sequence (B2RXH2 1-337 limits assumed): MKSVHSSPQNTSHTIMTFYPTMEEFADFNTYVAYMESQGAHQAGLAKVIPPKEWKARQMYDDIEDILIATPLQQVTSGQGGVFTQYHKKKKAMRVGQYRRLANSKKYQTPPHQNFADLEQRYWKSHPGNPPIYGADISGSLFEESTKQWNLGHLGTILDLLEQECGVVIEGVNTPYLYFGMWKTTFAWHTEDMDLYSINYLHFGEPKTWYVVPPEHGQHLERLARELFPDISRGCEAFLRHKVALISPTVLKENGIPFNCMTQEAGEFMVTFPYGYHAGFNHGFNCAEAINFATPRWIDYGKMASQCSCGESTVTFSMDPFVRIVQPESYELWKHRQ
Tau fibril FP: blocks human tau fibril formation measured by polarization; 280,000 compounds, 0.39% hits; Potency, µM (highest dose often 57.7 µM), inactives show top-dose activity, negative = inhibition, most hits filed as inhibitors; K18 P301L tau heparin fibrillization, Alexa594 FP, 6 h; note: potency is the fitted concentration of half-maximal effect; nearly all actives have a fitted effect of over 55% in size
Target sequence (P10636 561-689 P618L limits assumed): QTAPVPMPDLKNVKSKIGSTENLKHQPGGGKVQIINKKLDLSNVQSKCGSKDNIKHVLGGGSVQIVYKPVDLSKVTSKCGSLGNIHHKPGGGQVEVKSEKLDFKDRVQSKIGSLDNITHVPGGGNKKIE
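FP of Alexa 594-tau after heparin (20 uM) induction. Substrate: human K18 P301L, 15 uM unlabeled, 0.24 uM labeled. Buffer 100 mM sodium acetate pH 7. 6 hr, 37 C.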
Coupling enz: inhibits coupling enzyme system, counter-screen for aldolase hits | coupling enzyme system counterscreen, AmpLite Red fluorescence | 290,000 compounds, 0.67% hits | activity change, negative = inhibition, % at 58.2 µM, hits read low; in the data active = activity change below about -30%
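Activity here indicates interference with the coupling reaction, not aldolase inhibition. Compounds at 57.5 uM final met coupling enzymes for 10 min at RT; substrate and AmpLite Red detection followed, with a 525/598 nm fluorescence read after 20 min.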
Tau ThT inhib: blocks human tau fibril formation measured by thioflavin T; P10636; AID 1460; 270,000 compounds, 2.1% hits; recombinant tau K18 P301L, heparin-induced fibrillization, ThT fluorescence; Potency, µM (titrated, usually from 57.4 µM), inactives show at the highest dose activity, negative = inhibition, most hits filed as inhibitors; note: potency is the fitted concentration of half-maximal effect; nearly all actives have a fitted effect of over 55% in size
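Fibril formation assay: tau K18 P301L at 15 uM with trace Alexa 594 label, heparin inducer 20 uM, pH 7 sodium acetate buffer, 37 C for 6 hr; endpoint ThT signal.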
The depositor's hits bear a star; ? = inconclusive; . = no result shown; [ ] = dose if it differs, or a comment. Hits are enriched below; roughly 5.3% of the tested compounds scored in any of these assays. Unless noted, calls come from the whole dose curve; as a rule, active = well fitted curve in the direction sought with a large enough effect; inconclusive = small, poorly fitted or top-dose-only effect, or another doubt; inactive = no such curve, though single readings can be large; an effect the other way counts as inactive or inconclusive. Unless noted, % is set by controls: 0 for no effect and ±100 for the full control effect.

SMILES | Tau fluor cs | Sfp PPTase inh | JMJD2E inh | Tau fibril FP | Coupling enz | Tau ThT inhib
O=C(N/N=C1/C[C@@H](O)[C@@H](O)[C@@H]2[C@@H]3C(=O)N(Cc4ccccc4)C(=O)[C@H]3CC[C@H]12)OCc1ccccc1 | -6.6%[11.6 µM] | 13.4% | . | -2.9%[11.6 µM] | 5.9 | -7.1%[11.5 µM]
COc1cc(C2NC(=O)C(C#N)=C(S)N2c2ccccc2)ccc1OC(C)C (stereo not given) | -14.4% | 39.8µM* | -13.3% | ? | 7.8 | ?
CC[n+]1c(/C=C2\C=C(C)CC(C)C2)sc2ccccc21 (stereo not given) | -28.7% | 35.5µM* | ? | ? | -5.7 | ?
Cc1c(NC(=O)/C(C#N)=C/c2ccc(-c3ccccc3Cl)o2)c(=O)n(-c2ccccc2)n1C | -9.8% | -5.7% | -5.5% | 7.6% | -1.9 | ?
CCOC(=O)C1=C(C)NC(C)=C(C(=O)OCC)C1c1ccccc1C=CC(=O)OC(C)(C)C | . | 32.8% | . | . | . | .
O=C(Nc1ccc(Cl)cc1)c1cnn2c1NC(c1ccccc1)=CC2c1ccccc1 (stereo not given) | 10µM*[quencher] | . | . | ? | . | ?
O=S(=O)(c1ccc(Br)cc1)c1nnn2c1nc(NCc1ccc3c(c1)OCO3)c1sccc12 | -24.0% | . | . | ? | . | ?
Cc1ccc(C(=O)c2ccc([N+](=O)[O-])cc2)cc1 | -12.0% | 2.7% | -4.1% | 2.4% | 0.0 | -6.9%
COc1ccc(CCNC(=O)c2ccc3c(c2)NC(=O)C(CSCc2cc(C)ccc2C)N3)cc1OC (stereo not given) | . | 44.7µM* | . | . | -0.3 | .
O=C(COC(=O)C1CC(=O)N(Cc2ccco2)C1)c1ccc(OC(=O)c2ccccc2)cc1 (stereo not given) | -9.0% | 31.6µM* | 0.0% | -9.5% | -0.8 | ?
CN1CCc2c(sc3c2C(=O)NC(c2ccccn2)N3)C1 (stereo not given) | 25.3% | 15.8µM* | ? | ? | -61.5* | -16.2%
Cc1ccc2cc(CN(Cc3ccccc3)Cc3nnnn3C3CCCC3)c(=O)[nH]c2c1 | -18.7% | -1.8% | ? | -5.5% | 5.6 | -13.2%
CC(C)(C)/C(O)=C(/C#N)c1nc2ccccc2[nH]1 | -15.3% | 5.1% | ? | -3.3% | -0.8 | -14.3%
COc1ccc(NC(=S)NCCCN2CCCC2)cc1Cl | -16.7% | 20µM* | 5.4% | 8.5% | 0.6 | -9.3%
Cc1ccc(C(=O)N2c3ccccc3OCC2C)cc1 (stereo not given) | . | 5.4% | . | . | 0.5 | .
CCOc1ccc(N2CC(NC(=O)c3cc4ccccc4o3)CC2=O)cc1 (stereo not given) | -12.2% | . | . | -7.7% | . | -12.3%
O=C(Nc1ccc2c(c1)ncn2-c1ccccc1)c1ccco1 | -8.0% | 31.6µM* | -3.3% | 1.9% | -0.7 | -14.8%
C/C(=N\Nc1cccc2cccnc12)c1ccccn1 | -21.9% | -9.3% | ? | 2.3% | -3.3 | ?
COc1ccc(C2=NN(c3nc(-c4ccccc4)c(CC(=O)O)s3)C(c3ccco3)C2)cc1 (stereo not given) | -24.2% | 14.1µM* | ? | 1.3% | -4.5 | ?
Oc1c(C=C2N=c3ccccc3=N2)sc(=S)n1-c1ccccc1 | 0.7% | 79.4µM* | 3.0% | 4.6% | -2.0 | 2.6%
CN(/N=C/c1cc(Cl)cc(Cl)c1O)C(=S)NC(C)(C)C | ? | -5.4% | 31.6µM* | -2.5% | 2.0 | ?
CCCc1cc(C(=O)Cc2nc3ccccc3s2)c(O)cc1O | 20µM*[quencher] | 16.5% | ? | -0.3% | . | 25.1µM*
CCOC(=O)N1CCc2c(sc3c2c(=O)n(-c2ccc(Cl)cc2)c(=O)n3CC(C)C)C1 | -2.5% | . | . | -1.8% | . | 5.7%
Nc1ccc(S(N)(=O)=O)cc1N | ? | 10.4% | 7.94µM* | -17.1% | -27.8 | 12.6µM*
NC(=O)c1c(-c2cccs2)csc1N | -15.8% | 39.8µM* | ? | -12.9% | -45.1* | ?
SMILES | Tau fluor cs | Sfp PPTase inh | JMJD2E inh | Tau fibril FP | Coupling enz | Tau ThT inhib
COc1ccc(C(=O)/C=C/c2cc(C(=O)O)cc3c2OCOC3)c(O)c1 | -2.4% | -16.8% | -10.8% | -14.1% | -0.5 | ?
Cc1ccc(/C(O)=C2/C(=O)C(=O)N(Cc3cccnc3)C2c2ccccn2)cc1 (stereo not given) | 8.1% | 23.0% | 5.5% | 5.1% | 3.3 | 2.4%
CC(Sc1ncn[nH]1)C(=O)NCc1ccccc1 (stereo not given) | . | 13.5% | . | . | . | .
Cc1ccc(S(=O)(=O)N/N=C/c2ccc(O)cc2O)cc1[N+](=O)[O-] | ? | 50.1µM* | 11.6% | 4.3% | 16.1 | ?
O=C(Nc1nc(-c2ccccc2)cs1)c1ccc(Br)o1 | ? | 25.1µM* | -17.6% | -8.0% | 1.0 | ?
CC(=O)c1cccc(Nc2ncnc3c2cnn3-c2cccc(Cl)c2)c1 | ? | . | . | ? | . | -0.1%
COc1ccc(OCC(=O)NNc2c3ccccc3nc3ccccc23)cc1 | 15.8µM*[quencher] | -21.6% | ? | ? | 0.6 | 6.31µM*
COc1cccc(-n2c(SCc3ccc(F)cc3)nc3c([nH]c4ccccc43)c2=O)c1 | -22.5% | . | . | -5.5% | . | -1.8%
Cc1[nH][nH]c(=O)c1C(c1c(C)[nH][nH]c1=O)c1cn(C)c2ccccc12 | 8.8% | 44.7µM* | 9.1% | 4.0% | -65.1* | 5.8%
Cc1cc(=S)c2ccccc2[nH]1 | -21.9% | 56.2µM* | -5.7% | -11.3% | -23.8 | .
CC(C)Nc1oc(-c2ccccc2)nc1-c1cccc2ccccc12 | -8.2% | -6.0% | -7.3% | -8.8% | 1.5 | -11.5%
Cc1[nH]c(=S)c(C#N)c(C)c1C(=O)Nc1ccccc1 | -15.2% | 44.7µM* | ? | -10.5% | 1.3 | -18.4%
CC(C)c1ccc(S(=O)(=O)N2CCN(Cc3cccc(F)c3)CC2)cc1 | -12.6% | . | . | -6.0% | . | -6.6%
CCOc1cccc(/C=N/NS(=O)(=O)c2ccc(C)c([N+](=O)[O-])c2)c1O | -8.2% | 56.2µM* | -6.6% | 10.3% | 13.5 | -9.9%
Cc1[nH][nH]c(=O)c1N=Nc1ccc(Cl)cc1 | -15.4% | 14.3% | 13.6% | 0.0% | -0.5 | 8.91µM*
CCN(C(=O)c1c(C)cc(=O)oc1C)c1ccc2c(c1)OCO2 | 0.2% | 18.9% | 0.7% | -1.0% | -1.6 | -3.9%
Cc1ccn(CC(=O)N/N=C/c2cc([N+](=O)[O-])ccc2O)n1 | -5.6% | 6.4% | 12.6µM* | 2.2% | 4.6 | -13.9%
COC(=O)C1=C(C)NC(C)=C([N+](=O)[O-])[C@H]1c1ccccc1C(F)(F)F | -27.5% | 14.7% | 4.1% | -8.8% | -5.2 | ?
C[C@H]1COC(=O)O1 | . | 31.5% | . | . | -2.9 | .
Cc1cc(NC(=O)c2cc(C)on2)no1 | -0.6% | 5.8% | 0.1% | -3.5% | 1.7 | ?
CCc1ccc(NC(=O)N(Cc2c[nH]c3ccccc23)C2CCCCCC2)cc1 | -13.1% | . | . | -12.9% | . | -0.7%
